{
  "source": "ChEMBL document CHEMBL3433997",
  "about": "“St. Jude Leishmania screening dataset” (2016)",
  "type_in_all_cases": "functional",
  "key": {"[1]": {"biological_target": "Solute carrier family 2, facilitated glucose transporter member 1 (Homo sapiens) (UniProt P11166)", "sequence (P11166 whole entry)": "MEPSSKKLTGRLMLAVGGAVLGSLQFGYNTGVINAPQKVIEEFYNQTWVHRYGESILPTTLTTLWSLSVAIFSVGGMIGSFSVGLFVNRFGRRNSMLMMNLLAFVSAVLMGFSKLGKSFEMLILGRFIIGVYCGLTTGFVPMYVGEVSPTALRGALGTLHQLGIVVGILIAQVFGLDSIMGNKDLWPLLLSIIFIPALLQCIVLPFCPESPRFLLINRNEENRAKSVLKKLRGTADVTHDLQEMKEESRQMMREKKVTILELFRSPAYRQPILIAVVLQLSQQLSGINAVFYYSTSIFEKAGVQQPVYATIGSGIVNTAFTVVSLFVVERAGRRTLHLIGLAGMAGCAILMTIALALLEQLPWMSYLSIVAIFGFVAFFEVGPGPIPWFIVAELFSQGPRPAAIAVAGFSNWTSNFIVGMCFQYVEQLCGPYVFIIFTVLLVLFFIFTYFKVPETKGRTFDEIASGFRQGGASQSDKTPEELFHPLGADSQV", "assay": "ST_JUDE_LEISH: Cytotoxicity at 2uM final concentration against transgenic Leishmania Mexicana promastigotes LmGLUT1 that are glucose transport deficient and complemented with the human glucose transporter GLUT1. Activity is measured by DNA content using SYBR green in vitro"}, "[2]": {"biological_target": "Hexose transporter 1 (Plasmodium falciparum) (UniProt O97467)", "assay": "ST_JUDE_LEISH: Cytotoxicity at 2uM final concentration against transgenic Leishmania Mexicana promastigotes LmPfHT that are glucose transport deficient and complemented with the Plasmodium falciparum hexose transporter. Activity is measured by DNA content using SYBR green in vitro"}, "[3]": {"biological_target": "Glucose transporter (Leishmania mexicana) (UniProt O61059)", "assay": "ST_JUDE_LEISH: Cytotoxicity at 2uM final concentration against transgenic Leishmania Mexicana promastigotes LmGT2 that are glucose transport deficient and complemented with the L. Mexicana glucose transporter 2. Activity is measured by DNA content using SYBR green in vitro"}},
  "data": [
    {"molecule": "CCN(CC)CCN(Cc1ccc(-c2ccc(Cl)cc2)cc1)C(=O)Cn1cc(CN(C)C)c(=O)nc1SCc1ccc(F)cc1", "values": [
      {"measurement": "inhibition", "setting": "[1]", "value": 0.45, "unit": "%"},
      {"measurement": "inhibition", "setting": "[2]", "value": 0.54, "unit": "%"},
      {"measurement": "inhibition", "setting": "[3]", "value": 1.16, "unit": "%"}
    ]},
    {"molecule": "O=C1CCCN1CCCNCc1ccc(-c2ccc(-c3nc4cc(C(F)(F)F)ccc4[nH]3)cc2)cc1", "values": [
      {"measurement": "inhibition", "setting": "[1]", "value": 3.36, "unit": "%"},
      {"measurement": "inhibition", "setting": "[2]", "value": 2.91, "unit": "%"},
      {"measurement": "inhibition", "setting": "[3]", "value": 2.6, "unit": "%"}
    ]},
    {"molecule": "COc1ccc(C(=O)C2CC2CN(C)CCC(O)c2ccc(Cl)c(Cl)c2)cc1", "note": "(stereo not given)", "values": [
      {"measurement": "inhibition", "setting": "[1]", "value": 1.1, "unit": "%"},
      {"measurement": "inhibition", "setting": "[2]", "value": 1.11, "unit": "%"},
      {"measurement": "inhibition", "setting": "[3]", "value": 4.55, "unit": "%"}
    ]},
    {"molecule": "c1ccc(-c2nc(Nc3nc4ccccc4[nH]3)[nH]c2-c2ccccc2)cc1", "values": [
      {"measurement": "inhibition", "setting": "[1]", "value": 10.8, "unit": "%"},
      {"measurement": "inhibition", "setting": "[2]", "value": 6.74, "unit": "%"},
      {"measurement": "inhibition", "setting": "[3]", "value": 4.43, "unit": "%"}
    ]},
    {"molecule": "CCN(CCNS(C)(=O)=O)c1ccc(N)c(C)c1", "values": [
      {"measurement": "inhibition", "setting": "[1]", "value": 1.65, "unit": "%"},
      {"measurement": "inhibition", "setting": "[2]", "value": 1.06, "unit": "%"},
      {"measurement": "inhibition", "setting": "[3]", "value": 1.72, "unit": "%"}
    ]}
  ]
}
